# Assay results: the supplement of paper PMC8253809
# Tests used:
# Assay in all cases: growth inhibition (% activity, log2 RLU normalised to DMSO / staurosporine); higher = more growth inhibition
# Conditions in all cases: 33 µM
# [1] = test system: DIPGX29 (H3.3 K27M diffuse intrinsic pontine glioma line)
# How it was run: (§1)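 Approved drugs, at a single final concentration of about 33 μM, were applied in triplicate to pHGG cell lines and H9-derived neural stem cells for 7 days at 37 °C, 5% CO2. The growth-inhibition value is the replicate median of log2-transformed CellTiter-Glo luminescence normalised per plate to % activity between solvent and positive control wells.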
# [2] = test system: DIPGX37 (H3.3 K27M diffuse intrinsic pontine glioma line)
# How it was run: as §1
# [3] = test system: DIPGX7 (H3.3 K27M diffuse intrinsic pontine glioma line)
# How it was run: as §1
# [4] = test system: DIPGX9 (diffuse intrinsic pontine glioma line)
# How it was run: as §1
# [5] = test system: HGGX39 (paediatric high-grade glioma line)
# How it was run: as §1
# [6] = test system: HGGX6 (H3.3 G34R paediatric high-grade glioma line)
# How it was run: as §1
# [7] = test system: HNSC
# How it was run: as §1
# [8] = test system: SUDIPGIV (diffuse intrinsic pontine glioma line)
# How it was run: as §1
# [9] = test system: SUDIPGVI (diffuse intrinsic pontine glioma line)
# How it was run: as §1
# [10] = test system: SUDIPGXIII (diffuse intrinsic pontine glioma line)
# How it was run: as §1
Compound,growth inhibition [1],growth inhibition [2],growth inhibition [3],growth inhibition [4],growth inhibition [5],growth inhibition [6],growth inhibition [7],growth inhibition [8],growth inhibition [9],growth inhibition [10]
CN1CCN2c3ccccc3Cc3ccccc3C2C1 (stereo not given),1.33%,-0.487%,0.702%,-0.0886%,2.14%,-2.26%,2.01%,-0.203%,-0.707%,-2.33%
O=C(O)CCc1nc(-c2ccccc2)c(-c2ccccc2)o1,-0.808%,1.84%,-1.35%,-1.33%,0.585%,1.25%,-2.45%,-2.53%,0.464%,1.19%
CS(=O)(=O)OCCCCOS(C)(=O)=O,1.61%,2.89%,1.75%,1.86%,3.01%,2.25%,-0.43%,0.215%,0.662%,0.839%
CN1CCC(=C2c3ccccc3CCc3cccnc32)CC1,-2.68%,0.139%,0.133%,-1.74%,-1.55%,-5.77%,24.2%,-1.91%,-8.64%,1.19%
CC/C(=C(/CC)c1ccc(O)cc1)c1ccc(O)cc1,-0.353%,0.261%,1.61%,0.802%,-1.26%,-0.016%,-1.62%,0.624%,0.165%,-10.6%
O=C(CCNNC(=O)c1ccncc1)NCc1ccccc1,-2.81%,1.16%,-0.869%,-2.76%,-1.32%,-1.96%,2.79%,-2.06%,-1.86%,0.338%
Clc1ccc(COC(Cn2ccnc2)c2ccc(Cl)cc2Cl)cc1 (stereo not given),1.53%,4.62%,0.954%,4%,9.31%,8.25%,7.53%,11.7%,1.21%,7.66%
O=C(O)c1cc(=O)c2ccccc2o1,-0.199%,-0.128%,0.253%,1.55%,0.445%,-1.13%,-0.975%,0.468%,2.48%,0.672%
CN(C)[C@@H](CCOc1cccc2ccccc12)c1ccccc1,10.6%,0.861%,6%,3.36%,5.09%,0.0424%,67.5%,3.4%,-2.24%,0.415%
CCCNC(=O)NS(=O)(=O)c1ccc(Cl)cc1,2.28%,4.25%,2.73%,6.15%,3.29%,2.21%,9.27%,2.61%,2.64%,0.944%
Cn1cnc([N+](=O)[O-])c1Sc1ncnc2[nH]cnc12,15.9%,9.81%,21.6%,13.8%,18.2%,18.5%,55.8%,32.2%,8.24%,17.1%
CC(C)NCC(O)c1ccc(NS(C)(=O)=O)cc1 (stereo not given),-1.59%,1.48%,1.46%,0.414%,0.329%,-2.93%,9.65%,3.05%,2.59%,-1.17%
CC(=O)NS(=O)(=O)c1ccc(N)cc1,0.584%,1.84%,0.329%,0.364%,1.9%,2.46%,-1.34%,-0.27%,0.507%,0.27%
Nc1ccc(S(N)(=O)=O)cc1,-0.377%,1.14%,0.22%,1.31%,2.44%,0.596%,-1.62%,-1.35%,0.652%,1.2%
CCCC(=O)O[C@]1(C(=O)COC(C)=O)CC[C@H]2[C@@H]3C[C@H](F)C4=CC(=O)C=C[C@]4(C)[C@@]3(F)[C@@H](O)C[C@@]21C,1.5%,1.44%,-0.393%,2.91%,2.12%,0.881%,-3.23%,-4.91%,-0.161%,1.12%
CN1CC2c3ccccc3Oc3ccc(Cl)cc3C2C1 (stereo not given),1.89%,-5.66%,0.982%,0.366%,5.72%,0.239%,2.74%,2.1%,-0.852%,0.618%
[I-].[K+],-0.931%,-0.668%,-0.00688%,-0.676%,0.215%,-4.01%,20.4%,-0.567%,-0.261%,-4.16%
COc1ccc2[nH]cc(CCNC(C)=O)c2c1,-2.35%,-0.423%,-1.32%,-1.49%,-1.11%,-2.19%,-1.52%,-1.67%,-0.827%,-1.28%
C[C@]12CCC3=C4CCC(=O)C=C4CC[C@H]3[C@@H]1CC[C@@]2(O)CC#N,1.43%,-1.59%,-0.302%,0.24%,0.279%,-1.72%,0.249%,-0.958%,1.03%,0.668%
COc1c(N2CCNC(C)C2)c(F)cc2c(=O)c(C(=O)O)cn(C3CC3)c12 (stereo not given),0.952%,-1.73%,2.3%,1.28%,4.77%,0.493%,8.87%,1%,2.31%,1.42%
OCC(CO)N[C@H]1C[C@](O)(CO)[C@@H](O)[C@H](O)[C@H]1O,-0.323%,0.847%,-1.4%,0.186%,0.139%,-0.0513%,-1.53%,-0.574%,0.28%,0.0745%
CCCC1O[C@@H]2C[C@H]3[C@@H]4CCC5=CC(=O)C=C[C@]5(C)[C@H]4[C@@H](O)C[C@]3(C)[C@]2(C(=O)CO)O1 (stereo not given in full),2.07%,-0.133%,-1.11%,3.67%,3.05%,1.13%,-0.0191%,40.8%,-5.45%,18.8%
C[C@@H]1CN(c2c(F)c(N)c3c(=O)c(C(=O)O)cn(C4CC4)c3c2F)C[C@H](C)N1,0.694%,1.71%,3.53%,1.04%,1.49%,-2.08%,33.6%,1.6%,-0.838%,-0.539%

Compound,growth inhibition [1],growth inhibition [2],growth inhibition [3],growth inhibition [4],growth inhibition [5],growth inhibition [6],growth inhibition [7],growth inhibition [8],growth inhibition [9],growth inhibition [10]
c1ccc2c(c1)CCCC2C1=NCCN1 (stereo not given),1.99%,2.84%,1.62%,2.1%,2.48%,2.7%,8.78%,3.45%,2.93%,0.717%
CNC(=O)c1ccc(N2C(=S)N(c3ccc(C#N)c(C(F)(F)F)c3)C(=O)C2(C)C)cc1F,0.905%,-0.457%,1.36%,1.43%,6.4%,1.33%,4.97%,1.84%,-1.51%,1.86%
CN(C)CCN(Cc1ccccc1)c1ccccn1,1.64%,2.34%,0.0331%,3.36%,5.32%,0.326%,-1.72%,-0.134%,1.29%,2.37%
CNNCc1ccc(C(=O)NC(C)C)cc1,2.14%,-0.517%,2.87%,1.95%,3.29%,0.0869%,6.38%,-0.464%,2.55%,-0.216%
CC(C)(S)[C@@H](N)C(=O)O,0.657%,-0.325%,5.5%,-0.781%,0.519%,-2.1%,45.1%,-0.3%,0.273%,-1.43%
COc1cc2c(cc1Cc1cccc(Cl)c1F)c(=O)c(C(=O)O)cn2[C@H](CO)C(C)C,1.03%,1.4%,3.52%,3.93%,4.45%,0.0329%,19.8%,9.68%,1.61%,5.02%
CCN(CC)CC(=O)Nc1c(C)cccc1C,1.31%,0.211%,2.14%,1.09%,2.87%,0.583%,1.55%,0.232%,2.37%,1.3%
CCOC(=O)[C@H](CCc1ccccc1)N[C@H]1CS[C@H](c2cccs2)CN(CC(=O)O)C1=O,-2.15%,0.457%,0.303%,-0.286%,0.0238%,0.0397%,1.94%,-0.624%,-2.82%,0.0387%
CC(=O)N[C@H]1[C@H]([C@H](O)[C@H](O)CO)OC(C(=O)O)=C[C@@H]1NC(=N)N,1.23%,2.89%,2.14%,1.62%,1.17%,-2.7%,7.75%,1.46%,2.82%,2.15%
Cn1c([N+](=O)[O-])cnc1COC(N)=O,0.121%,3.86%,2.76%,0.536%,2.55%,-0.567%,7.72%,2.41%,2.16%,0.864%
COc1cccc(N(C)C(=S)Oc2ccc3c(c2)CCCC3)n1,2.16%,1.79%,1.25%,2.82%,2.33%,1.82%,1.51%,0.755%,2.8%,1.12%
Cc1cn(C2C=CC(CO)O2)c(=O)[nH]c1=O (stereo not given),0.293%,-1.7%,-0.477%,0.481%,-0.264%,-0.492%,1.41%,-1.27%,1%,0.705%
CCCCc1oc2ccccc2c1C(=O)c1cc(I)c(OCCN(CC)CC)c(I)c1,11.5%,3.87%,16.3%,3.8%,8.92%,12.4%,34.9%,6.94%,3.07%,7.05%
CC(C)(C)c1cc(C(C)(C)C)c(NC(=O)c2c[nH]c3ccccc3c2=O)cc1O,7.53%,4.87%,25.1%,8.47%,22.4%,15.2%,11.9%,9.36%,2.56%,2.28%
CCCCC(CC)CN=C(N)N=C(N)NCCCCCCNC(N)=NC(N)=NCC(CC)CCCC (stereo not given),57.1%,60.6%,58.2%,57.3%,58.4%,59.5%,67.8%,59.4%,60.2%,69.8%
N=C(N)NS(=O)(=O)c1ccc(N)cc1,1.78%,3.55%,1.86%,2.35%,3.26%,1.87%,0.257%,1.45%,1.1%,-0.789%
CCN1CCCC1CNC(=O)c1cc(S(=O)(=O)CC)c(N)cc1OC (stereo not given),2.92%,-2.18%,2.4%,-0.361%,1.17%,-1.1%,0.824%,2.02%,-8.92%,-0.464%
Cc1ncc([N+](=O)[O-])n1CC(O)CCl (stereo not given),1.6%,-0.696%,3.64%,1.89%,2.83%,1.22%,6.21%,1.59%,4.35%,0.346%
COc1cc(C(=O)NS(=O)(=O)c2ccccc2C)ccc1Cc1cn(C)c2ccc(NC(=O)OC3CCCC3)cc12,-0.736%,1.77%,0.79%,-1.19%,1.49%,-2.28%,-0.546%,-0.0974%,1.76%,0.405%
CN1CCN(c2cc3c(cc2F)c(=O)c(C(=O)O)cn3-c2ccc(F)cc2)CC1,0.274%,1.39%,0.237%,1.68%,1.58%,-0.335%,4.83%,0.444%,1.63%,0.0917%
Cc1ccc(NC(=O)c2ccc(CN3CCN(C)CC3)cc2)cc1Nc1nc(-c2cccnc2)cs1,8.55%,4.57%,8.77%,6.79%,15.1%,9.96%,9.74%,7.78%,9.06%,2.08%
COc1ccc2c(c1OC)C(=O)O[C@@H]2[C@H]1c2c(cc3c(c2OC)OCO3)CCN1C,-0.0995%,0.428%,-0.697%,-1.08%,0.078%,1.48%,-1.88%,-0.28%,-0.0763%,1.03%
